Among the data in PubChem BioAssay (Tox21) are outcome and Potency values, retold here.

Values joined by “and” are separate entries in the source; they are usually repeats but may differ in a detail not shown here. Equal values may be shown once. Inconclusive results are not listed. Active and inactive are the calls of the source. Unless noted, calls come from the whole dose curve.

The nature of test [1]: qHTS assay to identify small molecule agonists of the sonic hedgehog signaling (Shh) pathway (AID 1259368).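 Note: NIH/3T3-derived 3T3Gli1-Luc cells carrying a stable Gli1-driven firefly luciferase reporter; series mostly up to about 92 µM; nearly all actives have a fitted effect of over 15% in size.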 Summed up:
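Cells of a mouse NIH/3T3 clone stably expressing luciferase under the Gli1 transcriptional response element are exposed to test chemicals for 24 hr at 37 C. Pathway activation is detected as a rise in luminescence.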
In general terms: qHTS replaces the single test concentration by a dilution series.

A short description of test [2]: qHTS assay to identify small molecule antagonists of the sonic hedgehog signaling (Shh) pathway (AID 1259369). Note: nearly all actives have a fitted effect of over 45% in size. Note: potency is the fitted concentration of half-maximal effect. Summed up: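 Cells are plated and held 4hr at 37 C, compounds (DMSO) are pinned in, conditioned medium is added to stimulate the pathway, and after 24hr luciferase reagent is added for 30min before luminescence is read.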
For test [3], the target named is Estrogen receptor beta (Homo sapiens) (UniProt Q92731). As to the kind of experiment: qHTS assay to identify small molecule agonists of the estrogen receptor beta (ER-beta) signaling pathway (AID 1259377; active = well fitted activation curve with a large enough effect in the signal ratio in the repeat runs, not every such curve was filed as active; the % refers to the signal ratio). Summed up:
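In HEK293T cells bearing a UAS-beta-lactamase reporter under ER-beta control, DMSO-delivered compounds were incubated for 16 hr at 37C. Activity was detected as fluorescence 2 hours after LiveBLAzer B/G FRET substrate addition.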

For test [4] the target is unchanged. As to the kind of experiment: qHTS assay to identify small molecule antagonists of the estrogen receptor beta (ER-beta) signaling pathway (AID 1259378; active = well fitted inhibition curve with a large enough effect in the signal ratio in the repeat runs, not every such curve was filed as active; the % refers to the signal ratio). The procedure, abridged: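 Antagonist mode: compounds added to beta-lactamase reporter HEK293T ER-beta-UAS cells stimulated with E2 (1nM final), 16 hr at 37C. LiveBLAzer B/G FRET substrate, 2 hours room temperature, fluorescence read-out.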

Test [5] can be described thus: qHTS assay to identify small molecule agonists of the androgen receptor (AR) signaling pathway in the presence of an antagonist - cell viability counter screen (AID 1259379; active = well fitted curve in the direction sought with a large enough effect in the repeat runs; an effect the other way counts as inactive or inconclusive; note: nearly all actives have a fitted effect of over 25% in size; note: potency is the fitted concentration of half-maximal effect). Summed up:
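Cytotoxicity is assessed by CellTiter-Fluor in MDA-kb2 cells carrying an MMTV-driven luciferase reporter. Cells receive 3.0uM nilutamide plus compounds at 15 concentrations and incubate 16 hr at 37C without CO2 before fluorescence reading.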

Test [6] is described as follows: qHTS assay to identify small molecule agonists of the estrogen receptor beta (ER-beta) signaling pathway - cell viability counter screen (AID 1259380; active = well fitted curve in the direction sought with a large enough effect in the repeat runs; an effect the other way counts as inactive or inconclusive; note: nearly all actives have a fitted effect of over 30% in size). Summed up: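 Cytotoxicity is measured in parallel with the reporter screen: after 16 hr compound exposure at 37C and a 2 hr LiveBLAzer step, CellTiter-Glo is added to the same ER-beta-UAS-bla HEK293T wells and luminescence read after 30 min.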

Test [7] has as its target Androgen receptor (Homo sapiens) (UniProt P10275). Briefly: qHTS assay to identify small molecule agonists of the androgen receptor (AR) signaling pathway in the presence of an antagonist (AID 1259381). Note: nearly all actives have a fitted effect of over 15% in size. The procedure, abridged:
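Agonist-mode confirmation screen: human MDA-kb2 cells stably expressing luciferase under an MMTV promoter bearing AR and GR response elements, co-treated with 3.0uM nilutamide (final). Luminescence measured after 16hr compound incubation.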

Test [8] is described as follows: qHTS assay to identify small molecule antagonists of the estrogen receptor beta (ER-beta) signaling pathway - cell viability counter screen (AID 1259382; active = well fitted curve in the direction sought with a large enough effect in the repeat runs; an effect the other way counts as inactive or inconclusive;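 note: HEK293T cells carrying ER-beta-UAS-bla reporter stimulated with estradiol; series mostly up to about 92 µM; nearly all actives have a fitted effect of over 55% in size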). Summed up:
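Cytotoxicity counter screen multiplexed with the beta-lactamase antagonist assay: GripTite HEK293T ER-beta-bla cells were treated 16 hr with test chemicals in the presence of 1nM 17-beta-estradiol, and viability was measured by CellTiter-Glo.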

The target in test [9] is Estrogen receptor (Homo sapiens) (UniProt P03372). As to the kind of experiment: qHTS assay to identify small molecule agonists of the estrogen receptor alpha (ER-alpha) signaling pathway in the presence of an antagonist (AID 1259383). Note: top concentration of the series differs between compounds; nearly all actives have a fitted effect of over 15% in size. Summed up:
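Agonist-mode confirmation in the presence of the ER antagonist ICI-182,780 at 10.0nM final. Breast-derived VM7Luc4E2 reporter cells were exposed to compounds for 22hr, and ERE-driven luciferase was quantified by luminescence.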

Test [10] is described as follows: qHTS assay to identify small molecule agonists of the estrogen receptor alpha (ER-alpha) signaling pathway in the presence of an antagonist - cell viability counter screen (AID 1259386; active = well fitted curve in the direction sought with a large enough effect in the repeat runs; an effect the other way counts as inactive or inconclusive;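 note: cells exposed to compounds for 22 h at 37 °C before the viability read; nearly all actives have a fitted effect of over 30% in size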; note: potency is the fitted concentration of half-maximal effect). The procedure, abridged: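 Cytotoxicity was measured in parallel with the ERE-luciferase agonist screen, in the same wells. The cells were VM7Luc4E2, which endogenously express ER-alpha, and treatment was with compounds plus 10.0nM ICI-182,780 for 22hr.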

The target in test [11] is Progesterone receptor (Homo sapiens) (UniProt P06401). Briefly: qHTS assay to identify small molecule agonists of the progesterone receptor (PR) signaling pathway (AID 1346784). Note: nearly all actives have a fitted effect of over 30% in size. The procedure, abridged:
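Using charcoal-stripped serum (2%) to limit endogenous steroids, PR-UAS-bla HEK 293T cells received compounds for 16 hr at 37C after 6 hr plating; beta-lactamase FRET fluorescence was recorded following 2 hr substrate loading at room temperature.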

Test [12] has the same target. As to the kind of experiment: qHTS assay to identify small molecule antagonists of the progesterone receptor (PR) signaling pathway (AID 1346795; active = well fitted inhibition curve with a large enough effect in the signal ratio in the repeat runs, not every such curve was filed as active; the % refers to the signal ratio). The procedure, abridged: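 Inhibition of R5020-induced (1 nM final) beta-lactamase reporter signal in PR-UAS-bla HEK293T cells was scored by FRET fluorescence after overnight (16 hr) compound treatment.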
Test [13] in a line: qHTS assay to identify small molecule antagonists of the progesterone receptor (PR) signaling pathway - cell viability counter screen (AID 1346798; active = well fitted curve in the direction sought with a large enough effect in the repeat runs; an effect the other way counts as inactive or inconclusive; note: series mostly up to about 92 µM; nearly all actives have a fitted effect of over 50% in size). The procedure, abridged:
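ATP content as viability readout: CellTiter-Glo luminescence, 30 min room temperature, in PR-UAS-bla HEK293T cells after 16 hr compound/R5020 treatment at 37C and 5% CO2.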

Test [14] is described as follows: qHTS assay to identify small molecule agonists of the progesterone receptor (PR) signaling pathway - cell viability counter screen (AID 1346799). Note: nearly all actives have a fitted effect of over 45% in size. The procedure, abridged: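 Cytotoxicity in PR-bla HEK293T cells: 16 h compound, 37C; CellTiter-Glo added post-FRET read; luminescence after 30 min RT.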
Test [15] can be described thus: qHTS assay to identify small molecule antagonists of the TGF-beta/Smad signaling pathway - cell viability counter screen (AID 1346824; active = well fitted curve in the direction sought with a large enough effect in the repeat runs; an effect the other way counts as inactive or inconclusive; note: nearly all actives have a fitted effect of over 50% in size). Summed up: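 Cytotoxicity counter-screen run in the same wells as the beta-lactamase Smad reporter read: CellTiter-Glo luminescence after 30 min at room temperature. HEK 293T SBE-bla cells had 5 hr compound exposure at 37 C with TGF-beta1 (0.25 ng/mL stock).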

A short description of test [16]: qHTS assay to identify small molecule agonists of the TGF-beta/Smad signaling pathway - cell viability counter screen (AID 1346829; active = well fitted curve in the direction sought with a large enough effect in the repeat runs; an effect the other way counts as inactive or inconclusive; note: top concentration of the series differs between compounds; nearly all actives have a fitted effect of over 45% in size). Summed up: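 Here the cytotoxicity of library compounds is measured in SBE-bla HEK 293T cells treated for 5 hr, using CellTiter-Glo added to wells already read for the beta-lactamase reporter.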
The nature of test [17]: qHTS assay to identify small molecule agonists of the TGF-beta/Smad signaling pathway (AID 1346859; active = well fitted activation curve with a large enough effect in the signal ratio in the repeat runs, not every such curve was filed as active; the % refers to the signal ratio; note: series mostly up to about 77 µM). The procedure, abridged: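 Stable Smad binding element-beta-lactamase HEK 293T cells; 5 hr compound exposure at 37 C under 5% CO2; 2 hr room-temperature substrate step; fluorescence excited at 405 nm, collected at 460 nm and 530 nm.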
Test [18] in a line: qHTS assay to identify small molecule agonists or antagonists of the thyroid stimulating hormone receptor (TSHR) signaling pathway - wild type cell line counter screen (AID 1259384). Summed up: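 Counter screen in untransfected Hek293: compounds (15-point titration, triplicate) plus phosphodiesterase inhibitor Ro20-1724 added after 18 h plating; 30 min RT. Intracellular cAMP via competitive d2/cryptate immunoassay, 1 h incubation.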

Test [19] concerns the target Thyrotropin receptor (Homo sapiens) (UniProt P16473). Briefly: qHTS assay to identify small molecule antagonists of the thyroid stimulating hormone receptor (TSHR) signaling pathway (AID 1259385). Note: nearly all actives have a fitted effect of over 20% in size. The procedure, abridged:
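Antagonist mode: compound-treated TSHR-expressing HEK293 cells were stimulated with 1.5 ng/mL TSH (final) in presence of Ro20-1724 for 30 min at RT. HTRF cAMP detection after 1 h; each compound tested at 15 concentrations, triplicate.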

The target of test [20] is Thyrotropin-releasing hormone receptor (Homo sapiens) (UniProt P34981). Briefly: qHTS assay to identify small molecule antagonists of the thyrotropin-releasing hormone receptor (TRHR) signaling pathway (AID 1346877; active = well fitted inhibition curve with a large enough effect in the repeat runs, not every such curve was filed as active; note: series mostly up to about 51 µM). The procedure, abridged:
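Antagonism is measured as suppression of the calcium response to 1 nM TRH in TRHR-HEK293 cells that have been dye-loaded for 2 h at 37 °C after overnight plating. Each compound is tested at 15 concentrations in triplicate.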

Chain of Estrogen receptor beta (Homo sapiens) (Q92731 whole entry, looked up): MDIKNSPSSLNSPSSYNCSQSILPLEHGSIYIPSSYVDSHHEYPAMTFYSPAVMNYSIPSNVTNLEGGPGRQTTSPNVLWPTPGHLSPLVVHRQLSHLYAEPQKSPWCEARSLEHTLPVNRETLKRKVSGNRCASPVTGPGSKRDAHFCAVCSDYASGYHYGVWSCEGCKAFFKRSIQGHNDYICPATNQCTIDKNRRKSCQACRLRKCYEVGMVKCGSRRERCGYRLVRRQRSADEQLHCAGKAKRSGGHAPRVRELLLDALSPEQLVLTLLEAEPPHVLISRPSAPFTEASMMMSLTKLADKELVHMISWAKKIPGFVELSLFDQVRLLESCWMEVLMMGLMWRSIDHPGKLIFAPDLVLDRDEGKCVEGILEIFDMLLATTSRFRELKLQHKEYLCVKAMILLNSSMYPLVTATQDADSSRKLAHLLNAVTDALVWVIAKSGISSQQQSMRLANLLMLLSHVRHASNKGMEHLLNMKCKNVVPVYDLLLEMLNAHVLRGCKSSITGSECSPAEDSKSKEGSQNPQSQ
Chain of Progesterone receptor (Homo sapiens) (P06401 whole entry, looked up): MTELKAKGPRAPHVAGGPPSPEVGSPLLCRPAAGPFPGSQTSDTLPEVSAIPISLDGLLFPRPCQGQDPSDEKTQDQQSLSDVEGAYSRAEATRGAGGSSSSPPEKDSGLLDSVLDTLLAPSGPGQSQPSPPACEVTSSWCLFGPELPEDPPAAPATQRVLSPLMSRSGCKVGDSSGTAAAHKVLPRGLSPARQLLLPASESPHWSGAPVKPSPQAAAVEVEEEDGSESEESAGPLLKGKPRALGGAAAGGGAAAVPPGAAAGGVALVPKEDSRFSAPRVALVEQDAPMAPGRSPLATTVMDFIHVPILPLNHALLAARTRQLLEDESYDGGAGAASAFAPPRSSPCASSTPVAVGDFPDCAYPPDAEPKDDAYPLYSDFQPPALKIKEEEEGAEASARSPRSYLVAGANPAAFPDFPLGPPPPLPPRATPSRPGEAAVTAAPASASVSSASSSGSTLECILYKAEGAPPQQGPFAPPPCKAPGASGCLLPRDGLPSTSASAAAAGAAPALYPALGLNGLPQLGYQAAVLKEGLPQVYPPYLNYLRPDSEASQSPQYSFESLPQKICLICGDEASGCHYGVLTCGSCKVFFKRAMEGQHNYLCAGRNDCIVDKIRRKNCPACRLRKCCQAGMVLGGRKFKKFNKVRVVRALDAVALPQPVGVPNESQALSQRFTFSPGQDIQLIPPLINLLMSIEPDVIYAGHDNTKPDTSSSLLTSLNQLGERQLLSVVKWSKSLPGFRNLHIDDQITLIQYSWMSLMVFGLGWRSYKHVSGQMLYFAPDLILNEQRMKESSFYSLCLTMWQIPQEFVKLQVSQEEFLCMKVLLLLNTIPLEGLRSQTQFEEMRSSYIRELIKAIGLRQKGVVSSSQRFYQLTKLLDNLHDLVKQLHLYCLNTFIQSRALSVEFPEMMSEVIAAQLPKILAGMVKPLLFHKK
Chain of Estrogen receptor (Homo sapiens) (P03372 whole entry, looked up): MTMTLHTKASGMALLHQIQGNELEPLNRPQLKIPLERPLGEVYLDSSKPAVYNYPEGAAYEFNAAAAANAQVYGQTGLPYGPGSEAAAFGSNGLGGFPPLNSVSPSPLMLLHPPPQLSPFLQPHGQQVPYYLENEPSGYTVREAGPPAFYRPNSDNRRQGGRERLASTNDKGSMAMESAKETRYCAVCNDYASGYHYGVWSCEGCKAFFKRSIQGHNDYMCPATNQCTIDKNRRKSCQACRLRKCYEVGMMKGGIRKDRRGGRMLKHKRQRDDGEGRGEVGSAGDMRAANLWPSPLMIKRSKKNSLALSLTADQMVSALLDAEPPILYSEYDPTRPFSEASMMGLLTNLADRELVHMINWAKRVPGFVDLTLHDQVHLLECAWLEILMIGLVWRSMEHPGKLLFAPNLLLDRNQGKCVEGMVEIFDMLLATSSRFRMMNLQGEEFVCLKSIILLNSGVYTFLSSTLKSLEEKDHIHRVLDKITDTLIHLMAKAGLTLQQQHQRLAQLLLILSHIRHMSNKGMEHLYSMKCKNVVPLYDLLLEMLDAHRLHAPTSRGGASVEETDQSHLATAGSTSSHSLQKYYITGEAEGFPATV
Chain of Thyrotropin receptor (Homo sapiens) (P16473 whole entry, looked up): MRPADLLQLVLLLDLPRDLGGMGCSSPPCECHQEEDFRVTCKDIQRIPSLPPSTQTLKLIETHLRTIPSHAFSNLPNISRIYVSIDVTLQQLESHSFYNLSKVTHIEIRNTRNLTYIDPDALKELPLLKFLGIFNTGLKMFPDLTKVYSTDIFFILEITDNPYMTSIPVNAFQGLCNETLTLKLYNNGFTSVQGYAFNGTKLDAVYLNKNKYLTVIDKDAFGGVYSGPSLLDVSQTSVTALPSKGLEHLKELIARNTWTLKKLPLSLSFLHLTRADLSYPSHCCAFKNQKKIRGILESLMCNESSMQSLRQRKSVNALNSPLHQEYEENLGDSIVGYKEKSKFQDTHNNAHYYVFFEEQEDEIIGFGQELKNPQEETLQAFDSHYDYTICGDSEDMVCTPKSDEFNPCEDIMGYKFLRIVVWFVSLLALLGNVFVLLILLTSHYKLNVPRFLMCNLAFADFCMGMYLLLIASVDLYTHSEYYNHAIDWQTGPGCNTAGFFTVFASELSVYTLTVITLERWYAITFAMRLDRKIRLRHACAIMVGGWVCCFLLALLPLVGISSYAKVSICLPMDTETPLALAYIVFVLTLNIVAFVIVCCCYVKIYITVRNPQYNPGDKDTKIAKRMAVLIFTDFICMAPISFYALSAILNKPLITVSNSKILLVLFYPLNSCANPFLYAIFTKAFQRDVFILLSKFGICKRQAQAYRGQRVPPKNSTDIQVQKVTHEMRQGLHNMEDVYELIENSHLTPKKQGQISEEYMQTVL
Chain of Androgen receptor (Homo sapiens) (P10275 whole entry, looked up): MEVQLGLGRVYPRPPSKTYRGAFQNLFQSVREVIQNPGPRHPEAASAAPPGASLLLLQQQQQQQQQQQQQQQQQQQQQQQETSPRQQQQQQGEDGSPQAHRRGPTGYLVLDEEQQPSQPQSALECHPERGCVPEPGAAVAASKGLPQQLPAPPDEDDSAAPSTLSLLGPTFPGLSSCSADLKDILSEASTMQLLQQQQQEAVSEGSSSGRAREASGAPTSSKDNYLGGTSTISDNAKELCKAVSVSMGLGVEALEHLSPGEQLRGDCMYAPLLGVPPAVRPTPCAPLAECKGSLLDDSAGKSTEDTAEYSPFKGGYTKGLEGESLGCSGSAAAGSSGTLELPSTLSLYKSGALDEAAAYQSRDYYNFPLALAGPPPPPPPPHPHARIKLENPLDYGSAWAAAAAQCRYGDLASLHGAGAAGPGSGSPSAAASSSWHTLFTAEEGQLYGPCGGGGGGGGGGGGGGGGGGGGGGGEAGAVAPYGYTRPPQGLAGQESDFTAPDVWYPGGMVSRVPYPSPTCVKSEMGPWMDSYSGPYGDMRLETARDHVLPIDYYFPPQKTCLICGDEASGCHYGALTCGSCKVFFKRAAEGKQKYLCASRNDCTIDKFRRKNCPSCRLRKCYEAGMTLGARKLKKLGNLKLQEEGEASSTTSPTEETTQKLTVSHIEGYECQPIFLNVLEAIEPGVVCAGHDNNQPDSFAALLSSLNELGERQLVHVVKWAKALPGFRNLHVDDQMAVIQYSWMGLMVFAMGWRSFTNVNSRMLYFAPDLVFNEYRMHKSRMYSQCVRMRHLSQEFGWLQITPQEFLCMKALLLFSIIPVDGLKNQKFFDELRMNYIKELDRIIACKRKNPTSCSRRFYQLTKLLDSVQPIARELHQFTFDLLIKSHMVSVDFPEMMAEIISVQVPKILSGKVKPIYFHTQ
Chain of Thyrotropin-releasing hormone receptor (Homo sapiens) (P34981 whole entry, looked up): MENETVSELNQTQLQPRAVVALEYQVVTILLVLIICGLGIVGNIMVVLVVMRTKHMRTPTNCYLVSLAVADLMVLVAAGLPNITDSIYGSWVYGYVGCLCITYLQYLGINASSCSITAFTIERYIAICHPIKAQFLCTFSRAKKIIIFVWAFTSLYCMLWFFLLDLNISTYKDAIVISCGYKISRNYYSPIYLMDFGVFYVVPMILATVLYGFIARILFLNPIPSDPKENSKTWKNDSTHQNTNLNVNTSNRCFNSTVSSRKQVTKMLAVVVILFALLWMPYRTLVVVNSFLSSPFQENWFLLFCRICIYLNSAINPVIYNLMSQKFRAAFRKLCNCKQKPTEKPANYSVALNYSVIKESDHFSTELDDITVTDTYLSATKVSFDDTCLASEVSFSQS

Regarding `O=[N+]([O-])c1cc(N(CCO)CCO)ccc1NCCO`, the outcome in test [1] and in test [17] was inactive. The Potency result in [2], in test [3], in [4], in test [6], in test [7] and in test [8] was “inactive” throughout. In addition, the Potency entry in [9], in [11], in [12], in [13], in [14] and in test [15] was “inactive” in each case. Also, the Potency entry in [16] was “inactive”. For the same compound, the Potency in test [5] is 54.4 µM (active) and 30.6 µM (active); in test [10] it was 34.3 µM (active) and 27.3 µM (active).

Turning to `C/C=C(C)/C=C/C=C(C)C`, the compound was called inactive in test [1] and in test [17]. The Potency in [2] is 27.3 µM (active). Also, the Potency entry in test [3], in [4], in [6], in [8], in test [10] and in test [11] was “inactive” each time. Further, the Potency result in test [12], in [13], in [14], in test [15] and in [16] was “inactive” each time.

With `O=[N+]([O-])C(CO)(CO)CO`, the call in test [1], in [18], in [19], in test [17] and in [20] was inactive. Moreover, the Potency in test [2] was 0.151 µM (active). For the same compound, the Potency entry in [3], in test [6], in test [8], in [9], in [10] and in test [11] was “inactive” throughout. The Potency result in test [12], in [13], in test [14] and in test [16] was “inactive” throughout.

Consider `NCCNCCNCCNCCN`, for which the call in [1], in test [18], in [19] and in test [17] was inactive. Moreover, the Potency entry in test [2], in test [3], in [6], in test [7], in test [8] and in test [10] was “inactive” throughout. Besides, the Potency entry in test [11], in test [12], in [13], in test [14] and in [16] was “inactive” each time.

For `NS(=O)(=O)c1cc2c(cc1Cl)NC=NS2(=O)=O`, the compound was classed as inactive in [1], in test [18], in [19], in test [17] and in test [20]. For the same compound, the Potency result in test [2], in test [3], in test [6], in [8], in test [9] and in test [10] was “inactive” each time. Moreover, the Potency result in test [11], in test [12], in test [13], in test [14] and in test [16] was “inactive” in each case.

In the case of `CCc1ccccc1O`, the compound was called inactive in test [1], in [18], in test [19], in [17] and in test [20]. In addition, the Potency result in [2], in [3], in test [5], in test [6], in test [8] and in [9] was “inactive” throughout. The Potency entry in test [10], in test [11], in test [12], in test [13], in test [14] and in [15] was “inactive” in each case. Besides, in test [16], the Potency result was “inactive”.

With `Nc1c(S(=O)(=O)O)cc(Br)c2c1C(=O)c1ccccc1C2=O`, the result in test [1], in [18], in test [19], in test [17] and in [20] was inactive. In addition, the Potency result in [2], in test [3], in [6], in [8], in [9] and in test [11] was “inactive” in each case. For the same compound, the Potency result in test [12], in test [13], in test [14], in test [15] and in test [16] was “inactive” in each case. Also, the Potency in test [10] is 30.6 µM (active).
